Laboratory results: PubChem BioAssay AID602289 (National Center for Advancing Translational Sciences (NCATS), 2012)
In all, about 2,400 compounds went through this assay and about 40 (2%) were called active. Another 1% or so got no clear call; they are omitted. The sample holds actives, similar compounds and a random draw of the others, so the mix is not that of the screen.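 Rule for the calls: active = inhibition at or above 60%; inconclusive = inhibition from 0% up to below 60%; inactive = no inhibition observed.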

test: qHTS Assay for Small Molecule Inhibitors of Mitochondrial Division or Activators of Mitochondrial Fusion: Hit Validation in Malachite Green Assay; conditions: purified GTPase, malachite green phosphate release, A650; active compounds read high;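 for inhibition: plate controls were DMSO wells with GTPase for no effect and protein-free buffer wells for full effect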
Source text: The budding yeast S. cerevisiae is a powerful system to study mitochondrial fusion. Unlike other organisms, yeast cells without functional mitochondrial DNA (mtDNA) can be propagated and studied as long as they maintain a mitochondrial compartment and are provided with a fermentable carbon source. When mitochondrial fusion is blocked in yeast, mitochondrial tubules rapidly fragment and division continues unopposed. Under conditions where fusion is compromised in mammalian cells, nearly identical changes in mitochondrial structure have been observed. Thus, these findings indicate that steady state mitochondrial structure in cells is a characteristic and specific indicator of fusion activity. Mounting evidence has pointed to a connection between mitochondrial dynamics and apoptosis in mammalian cells. These studies indicate that in mammalian cells mitochondrial dynamics are more integrated into cellular processes than in yeast cells and have evolved not only to distribute the organelle but also to aid in the regulation of cellular homeostasis. Mitochondrial fusion proteins attenuate apoptosis by inhibiting the release of cytochrome c from mitochondria, in part by controlling cristae structures. Thus, small molecules that inhibit mitochondrial fusion may promote apoptosis and potentially act as novel chemotherapeutics and stimulation of apoptosis has become an attractive target of anti-cancer therapies. To identify inhibitors of mitochondrial division, we exploit the growth phenotypes of mitochondrial fusion-defective mutants. The temperature sensitive fusion alleles, such as fzo1-1 and mgm1-5, cause mitochondrial membranes to fragment in cells under non-permissive conditions and cells lose mtDNA, and are unable to grow in the presence of non-fermentable carbon source glycerol. Inhibiting mitochondrial division rescues growth. The hits were tested by the assay provider in a malachite green assay. NIH Chemical Genomics Center [NCGC] NIH Molecular Libraries Probe Production Centers Network [MLPCN] MLPCN Grant: MH081279 Assay Submitter (PI): Jodi M. Nunnari
Malachite Green Reagent Malachite Green carbinol base- Aldrich 229105 Ammonium molybdate - Sigma A7302 For 100 mL Malachite Green reagent in 1N HCl 16 mL conc. HCL + 32 mL H20 = 48 mL 4N HCl 34 mg malachite green base into 40 mL 1N HCl (10 mL 4N HCl + 30 mL H20) 1 g ammonium molybdate in 15 mL 4N HCl Mix Solutions together. Bring up to […] with H2O. Filter using a 0.2 um tissue culture filter unit (has plastic bottle attached) store at 4 masculine C. (Avoid Glassware/Plastics washed in detergent. Mix solutions in 50 mL conical vials.) For 20 uL reaction volume 1.0 uL Test Drug or DMSO: Added first to each well […]: 25 mM Hepes/Pipes pH 7.0 (H/P) 2.0 uL: 50 mM MgCl2 (final 5mM) 2.32 uL: 1 M NaCl (with contributing protein salt, Final = 150mM) 13.4 uL per reaction. Can be mixed in larger volume (Mini Master Mix) 1.6 uL: Protein 7.5 uM or Protein Freezing Buffer. (Final = 0.6uM) After Protein Added to mini Master Mix, 15ul Total Master Mix added to each well with drug. 4 uL: 500 uM GTP (Final = 100uM), Dilute with 25 mM H/P, store on ice. 20 uL Total Volume Make Master Mix: (Calculate desired reactions and add a few for multi-channel pipetting volume). Multiply the number of desired reactions by 13.4 uL for total Mini Master volume. Multiply the number of desired reactions by 1.6 uL for total Protein volume. Mix, and keep on ice until added to wells. Add 15 uL of Master Mix to each reaction well, incubate with drug for 10 min. For Positive (No Drug) controls add 15 uL Master Mix to wells with only 1 uL DMSO. Make PFB (Protein Freezing Buffer) (no Protein) Master Mix. Multiply the number of desired reactions by 13.4 uL for total Mini Master volume. Multiply the number of desired reactions by 1.6 uL for total PFB volume. Mix, and keep on ice until added to wells Add 10 uL of PFBMaster Mix to each Phosphate Standards well, and 15 uL to each negative control well with DMSO. […]

For `S=C(Nc1ccc(Oc2ccccc2)cc1)NC1CCCCC1`, which inhibition is on record?
Its inhibition is “inactive”.

With `O=C(N/N=C/c1cn(-c2cccs2)nc1-c1ccccc1)c1ccccc1Cl` as the molecule, how does the inhibition read?
The inhibition was “inactive”.

For `COc1ccc(Nc2ncc(C(=O)N3CCN(Cc4ccccc4)CC3)c3ccccc23)cc1`, which inhibition is on record?
Its inhibition is “inactive”.

With `CC(C)(C)c1ccc2c(c1)OC(C(=O)N/N=C\c1ccccn1)CO2` (stereo not drawn) as the molecule, how does the inhibition read?
Its inhibition is 66% (active).

With `CCCCc1c(C)nc2ccccc2c1SCCC#N` as the molecule, how does the inhibition read?
The inhibition was 73.5% (active).

Which inhibition does the source give for `CCOC(=O)c1sc(NC(=O)C2=COCCO2)c(C#N)c1C` here?
The inhibition was 100% (active).

For `CCCCN(CC)c1nc(-c2ccncc2)nc2ccccc12`, which inhibition is on record?
Its inhibition is “inactive”.

For `Cc1c(/C=N\NC(=O)C2COc3ccc(C(C)(C)C)cc3O2)c2ccccc2n1C` (stereo not drawn), which inhibition is on record?
Its inhibition is “inactive”.

Which inhibition does the source give for `CCN(CC(=O)Nc1cc(S(=O)(=O)N2CCCCC2)ccc1Cl)Cc1ccccc1` here?
The inhibition was “inactive”.

Which inhibition does the source give for `CCC1CCc2c(sc(NC(=O)c3ccoc3C)c2C(N)=O)C1` (stereo not drawn) here?
Its inhibition is “inactive”.

Which inhibition does the source give for `CCNC(=O)c1ccccc1CCc1ccccc1` here?
Its inhibition is “inactive”.

Which inhibition does the source give for `O=C(c1ccc(COc2ccc(Cl)cc2)o1)N1CCN(Cc2ccc3c(c2)OCO3)CC1` here?
The inhibition was “inactive”.

With `O=C(Oc1c(Cl)cc(Cl)c2cccnc12)c1ccco1` as the molecule, how does the inhibition read?
Its inhibition is 67.8% (active).

Which inhibition does the source give for `Cc1cc(SCC(=O)c2ccc(Cl)cc2)nc(=O)[nH]1` here?
The inhibition was 96.8% (active).

With `CCCc1nnc(NC(=O)CCC(=O)O)s1` as the molecule, how does the inhibition read?
Its inhibition is “inactive”.

Which inhibition does the source give for `Cc1ccc(-n2nnnc2SCC(=O)c2cc(C)n(-c3cc(C)on3)c2C)c(C)c1` here?
Its inhibition is “inactive”.

Which inhibition does the source give for `O=C(NCc1ccc2c(c1)OCO2)c1ccc(CSCc2ccc(Cl)cc2)o1` here?
Its inhibition is “inactive”.

Which inhibition does the source give for `CCC(C)c1ccc(N(CC(=O)NC(C)(C)C)C(=O)CNC(=O)c2cccs2)cc1` (stereo not drawn) here?
Its inhibition is “inactive”.

For `COc1ccc(NC(=O)CSCC(=O)N(C)Cc2ccc(Cl)c(Cl)c2)cc1`, which inhibition is on record?
The inhibition was “inactive”.

Which inhibition does the source give for `C=CCN(c1ccccc1)S(=O)(=O)c1ccc2c(c1)NC(=O)C(C)S2` (stereo not drawn) here?
Its inhibition is “inactive”.

For `CC1=C(C)CC(C(=O)NNC(=O)c2csc3c2CCC(C(C)(C)C)C3)C(C(=O)O)C1` (stereo not drawn), which inhibition is on record?
The inhibition was “inactive”.

Which inhibition does the source give for `Oc1c(I)cc(Cl)c2cccnc12` here?
The inhibition was 66.8% (active).

For `O=C1C=C(c2cccc(Cl)c2)C[C@@H](c2ccc3c(c2)OCO3)C1`, which inhibition is on record?
Its inhibition is “inactive”.

With `Cc1occc1C(=O)NC1CCCCCCC1` as the molecule, how does the inhibition read?
Its inhibition is “inactive”.

Which inhibition does the source give for `CCN(CC)C(=O)CSc1nc2cc3c(cc2c(=O)n1CCCCCC(=O)NCc1ccc(OC)cc1)OCO3` here?
Its inhibition is “inactive”.

With `Cc1ccc(NCc2n[nH]c(=S)n2-c2cccc(Cl)c2)cc1` as the molecule, how does the inhibition read?
The inhibition was “inactive”.

For `O=C(CCCN1C(=O)/C(=C/c2ccccc2)SC1=S)Nc1ccccc1O`, which inhibition is on record?
The inhibition was “inactive”.

For `Cc1cc2c(cc1C)CSC(c1ccccc1O)SC2`, which inhibition is on record?
The inhibition was “inactive”.

For `CCOC(=O)c1sc(NC(=O)c2ccncc2)c(C#N)c1C`, which inhibition is on record?
Its inhibition is 104% (active).

For `CCN(Cc1ccccc1)C(=O)c1oc2ccc(S(=O)(=O)N3CCOCC3)cc2c1C`, which inhibition is on record?
The inhibition was “inactive”.

With `O=C(Nc1cc(-c2ccccc2)cs1)c1ccco1` as the molecule, how does the inhibition read?
Its inhibition is “inactive”.

With `COc1ccc(NC(=O)CN(C)C(=O)c2ccccc2CCc2ccccc2)cc1` as the molecule, how does the inhibition read?
The inhibition was “inactive”.

With `Cc1ccc(C(=O)CSc2nc(C(C)C)nc3ccccc23)cc1` as the molecule, how does the inhibition read?
Its inhibition is “inactive”.

For `COc1ccc(Cl)cc1NC(=O)CN(C)C(=O)c1cc2c(F)cccc2s1`, which inhibition is on record?
The inhibition was “inactive”.

For `CCOC(=O)c1ccc(NC(=S)N2CCSC2c2ccc(Cl)cc2)cc1` (stereo not drawn), which inhibition is on record?
Its inhibition is “inactive”.

With `COc1ccc(/C(N)=N/OC(=O)C2CCC(=O)N2S(=O)(=O)c2ccc(C)cc2)cc1` (stereo not drawn) as the molecule, how does the inhibition read?
Its inhibition is “inactive”.

Which inhibition does the source give for `CC(C)(C)c1ccc(/C=C/C(=O)Nc2ncccn2)cc1` here?
Its inhibition is “inactive”.

For `CCc1nnc(NC(=O)C2c3ccccc3Oc3ccccc32)s1`, which inhibition is on record?
Its inhibition is “inactive”.

For `O=[N+]([O-])c1ccc(O)c(P(=O)(c2ccccc2)c2ccccc2)c1`, which inhibition is on record?
The inhibition was “inactive”.

With `Cc1ccc(C)c(N2CCN(C(=O)c3csc4ccccc34)CC2)c1` as the molecule, how does the inhibition read?
The inhibition was “inactive”.

For `CC(C)c1nnc(NC(=O)C2c3ccccc3Oc3ccccc32)s1`, which inhibition is on record?
Its inhibition is 93.8% (active).

Which inhibition does the source give for `CCOC(=O)N=Nc1c(O)n(Cc2ccccc2)c2ccccc12` here?
Its inhibition is “inactive”.

For `CCc1ccccc1N(CC(=O)NCCc1ccccc1)C(=O)CCC(=O)Nc1ccccn1`, which inhibition is on record?
Its inhibition is “inactive”.

With `COc1cccc(NC(=O)CN(C)C(=O)c2sc3cc(Cl)ccc3c2Cl)c1` as the molecule, how does the inhibition read?
The inhibition was “inactive”.

With `COc1cc(OC)cc(-c2c(-c3cccs3)c3cc(-c4ccn[nH]4)ccc3n2C)c1` as the molecule, how does the inhibition read?
The inhibition was “inactive”.

With `Cc1cc(Cl)cc(Cl)c1OCCOc1cccc2cccnc12` as the molecule, how does the inhibition read?
The inhibition was “inactive”.

With `Cc1nc(CS(=O)(=O)c2ccc(Cl)cc2)cc(Sc2ccccc2Cl)n1` as the molecule, how does the inhibition read?
Its inhibition is “inactive”.

For `CCCc1c(C)nc2ccccc2c1SCCC#N`, which inhibition is on record?
Its inhibition is 84.5% (active).

With `CCCNC(=S)N1CCN(c2nc(C)nc3sc4c(c23)CCCC4)CC1` as the molecule, how does the inhibition read?
The inhibition was “inactive”.

With `CCOC(=O)Nc1sc2c(c1C#N)CCC(C)C2` (stereo not drawn) as the molecule, how does the inhibition read?
Its inhibition is “inactive”.

For `O=C(Nc1ccccc1O)c1c(O)c2c([nH]c1=O)CCCC2`, which inhibition is on record?
The inhibition was “inactive”.

Which inhibition does the source give for `O=C(Nc1nnc(-c2ccco2)o1)c1ccc2ccccc2c1` here?
Its inhibition is 60.5% (active).

Which inhibition does the source give for `COc1ccc(OC)c(/C=C2\SC(N3CCCC(C)C3)=NC2=O)c1` (stereo not drawn) here?
The inhibition was 66.7% (active).
